According to PubChem BioAssay (NCATS):
Records with an inconclusive call do not appear. Some of the results follow. Active and inactive are the calls of the source. Unless noted, calls come from the whole dose curve; as a rule, active = well fitted curve in the direction sought with a large enough effect; inconclusive = small, poorly fitted or top-dose-only effect, or another doubt; inactive = no such curve, though single readings can be large; an effect the other way counts as inactive or inconclusive.

Key:
[1] = target: DNA repair nuclease/redox regulator APEX1 (Homo sapiens) (UniProt P27695); assay: qHTS Validation Assay for Inhibitors of the Human Apurinic/apyrimidinic Endonuclease 1 (APE1) (AID 1705; note: potency is the fitted concentration of half-maximal effect;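 for activity change, negative = inhibition: TAMRA fluorescence gain over two minutes as APE1 cuts a quenched THF abasic duplex; % is set by controls: 0 for no effect and ±100 for the full control effect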)
Sequence of DNA repair nuclease/redox regulator APEX1 (Homo sapiens) (P27695 whole entry, looked up): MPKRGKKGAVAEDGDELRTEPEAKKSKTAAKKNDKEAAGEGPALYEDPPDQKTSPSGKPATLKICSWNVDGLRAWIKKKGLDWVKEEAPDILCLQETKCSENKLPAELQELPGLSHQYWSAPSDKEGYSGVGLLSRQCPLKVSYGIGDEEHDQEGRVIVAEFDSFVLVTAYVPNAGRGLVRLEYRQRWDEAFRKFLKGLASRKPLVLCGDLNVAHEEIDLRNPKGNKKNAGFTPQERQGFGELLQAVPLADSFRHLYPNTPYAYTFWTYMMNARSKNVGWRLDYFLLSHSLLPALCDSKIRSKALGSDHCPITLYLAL
Summary of the method: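 Endonuclease activity of human APE1 is followed as dequenching when the enzyme incises a tetrahydrofuran abasic site in a short duplex labelled 5'-TAMRA/3'-BHQ-2 (50 nM final), after 15 min enzyme–compound preincubation at room temperature.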

[2] = Counterscreen for APE1 Inhibitors: Fluorescent Dye Displacement Validation Assay (AID 1707); note: potency is the fitted concentration of half-maximal effect;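 for activity change, negative = inhibition: plate controls were ThO with dsDNA and no compound for no effect and ThO without dsDNA for full effect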
Summary of the method: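 Compounds are scored by their ability to displace Thiazole Orange (250 nM) from a 50 nM TAMRA-tagged duplex bearing a tetrahydrofuran abasic site. Buffer is 50 mM Tris-HCl pH7.5, 50mM NaCl, 2 mM MgCl2, 0.01% Tween-20.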

[3] = target: Endonuclease 4 (Escherichia coli (strain K12)) (UniProt P0A6C1); assay: Counterscreen for APE1 Inhibitors: qHTS Validation Assay for Inhibitors of Endonuclease IV (AID 1708); note: % is set by controls: 0 for no effect and ±100 for the full control effect
Summary of the method: (§1)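 Cleavage of a quenched abasic-site DNA duplex (50 nM, 5'-TAMRA, 3'-BHQ-2) by 2 nM enzyme is followed as fluorescence increase. Compounds are preincubated with enzyme 15 min at room temperature before substrate addition.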

[4] = qHTS for differential inhibitors of proliferation of Plasmodium falciparum line D10 (AID 1877);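 note: parasites grown with compound for 72 h before DNA staining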; note: potency is the fitted concentration of half-maximal effect;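 for activity change, negative = inhibition: plate controls were vehicle wells for no effect and reference inhibitor wells for full effect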
[5] = qHTS for differential inhibitors of proliferation of Plasmodium falciparum line Dd2 (AID 1882); settings: Potency: Plasmodium falciparum Dd2 proliferation inhibition; note: nearly all actives have a fitted effect of over 65% in size; note: potency is the fitted concentration of half-maximal effect;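 for activity change, negative = inhibition: compound exposure of 72 h on infected erythrocytes; plate controls were DMSO vehicle for no effect and 0.29 µM artemisinin for full effect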
Summary of the method: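 SYBR Green I DNA fluorescence read-out, ex 485/em 535 nm. Signals were normalized to 0.29 uM artemisinin and DMSO wells, then corrected using vehicle-only plates flanking each stack. Parasite growth ran 72 h in erythrocytes before lysis.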

[6] = qHTS for differential inhibitors of proliferation of Plasmodium falciparum line W2 (AID 1883); settings: Potency: Plasmodium falciparum W2 proliferation inhibition;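 note: parasites grown with compound for 72 h before lysis and staining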; note: potency is the fitted concentration of half-maximal effect;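 for activity change, negative = inhibition: 0% = vehicle wells and -100% = control inhibitor wells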
[7] = qHTS for differential inhibitors of proliferation of Plasmodium falciparum line HB3 (AID 1886); settings: Potency: Plasmodium falciparum HB3 proliferation inhibition;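 note: parasites grown with compound for 72 h before SYBR Green readout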; note: potency is the fitted concentration of half-maximal effect;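 for activity change, negative = inhibition: plate controls were vehicle for no effect and reference inhibitor for full effect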
[8] = qHTS Assay for Modulators of Human Peripheral Myelin Protein 22 (PMP22) Expression/Activity (AID 1967; active = well fitted curve in the direction sought with a large enough effect in the signal ratio; the % refers to the signal ratio;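 note: 0% = untreated cells and 100% end not stated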)
Summary of the method: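 Quantitative HTS in a mouse Schwann cell line expressing dual click beetle luciferases: Pmp22 promoter (green) and control EF-alpha promoter (red). After 24h treatment, corrected green/red signal ratio gave %Activity relative to untreated cells.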

[9] = target: ATP-dependent DNA helicase Q1 (Homo sapiens) (UniProt P46063); assay: qHTS Validation Assay for Inhibitors of RecQ-Like Dna Helicase 1 (RECQ1) (AID 2353);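 note: plate controls were DMSO vehicle for no effect and enzyme-free control for full effect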
Sequence of ATP-dependent DNA helicase Q1 (Homo sapiens) (P46063 whole entry, looked up): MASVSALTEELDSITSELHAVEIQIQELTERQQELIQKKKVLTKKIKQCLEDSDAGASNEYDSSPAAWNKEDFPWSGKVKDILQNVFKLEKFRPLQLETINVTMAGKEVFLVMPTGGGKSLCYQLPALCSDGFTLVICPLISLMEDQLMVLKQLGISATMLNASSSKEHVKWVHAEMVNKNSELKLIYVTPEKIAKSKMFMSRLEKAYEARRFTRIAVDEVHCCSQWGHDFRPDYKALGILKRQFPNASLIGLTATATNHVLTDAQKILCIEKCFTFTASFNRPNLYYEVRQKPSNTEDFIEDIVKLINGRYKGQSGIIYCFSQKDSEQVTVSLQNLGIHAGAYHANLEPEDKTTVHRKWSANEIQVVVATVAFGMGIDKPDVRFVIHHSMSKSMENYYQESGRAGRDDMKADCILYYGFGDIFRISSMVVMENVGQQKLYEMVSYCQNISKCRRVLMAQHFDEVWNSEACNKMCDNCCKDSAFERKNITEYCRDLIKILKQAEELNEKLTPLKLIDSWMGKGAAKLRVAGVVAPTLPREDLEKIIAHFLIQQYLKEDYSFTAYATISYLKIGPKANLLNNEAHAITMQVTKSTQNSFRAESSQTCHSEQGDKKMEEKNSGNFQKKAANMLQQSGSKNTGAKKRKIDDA
Summary of the method: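 50 nM RECQ1T1 preincubated 15 min with compound in Tris pH 8.0 buffer with MgCl2, DTT, Tween-20 and 2.5 ug/ml poly(dI-dC); started with 200 nM TAMRA/BHQ-2 forked duplex and 2 mM ATP. Unwinding read as fluorescence (525/598 nm), two reads 2 h apart.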

[10] = Cytometric Cell-Based qHTS for Inhibitors of the mTORC1 Signaling Pathway in MEF (Tsc2-/-, p53-/-) Cells (AID 2660);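 note: percent of cells above a phospho-rpS6 to PI ratio cutoff in each well; plate controls were DMSO for no effect and rapamycin for full effect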
Summary of the method: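 Immunofluorescence qHTS of rpS6 Ser235/236 phosphorylation: MEFs (Tsc2-/-, p53-/-) treated 24 h, 37 C, in DMEM + 10% FBS. Alexa-488 signal normalized to PI count, referenced to rapamycin (7.5 nM) and DMSO; PI cell number recorded for viability.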

[11] = High Content Imaging Cell-Based qHTS for Inhibitors of the mTORC1 Signaling Pathway in MEF (Tsc2-/-, p53-/-) Cells (AID 2666);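 note: percent of cells scored positive for phospho-rpS6 Ser235/236 immunostaining by imaging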
Summary of the method: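 Phospho-rpS6 (Ser235/236) immunofluorescence, normalized and scored as % positive cells using rapamycin and DMSO controls, was read in empty-vector Tsc2-/-, p53-/- MEFs after 24 h compound exposure at 37 C; propidium iodide counted cells.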

[12] = qHTS for differential inhibitors of proliferation of Plasmodium falciparum line 7G8 (AID 1815);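 note: parasite growth measured after three days of incubation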; note: potency is the fitted concentration of half-maximal effect;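 for activity change, negative = inhibition: plate controls were vehicle wells for no effect and reference inhibitor wells for full effect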
[13] = qHTS for differential inhibitors of proliferation of Plasmodium falciparum line GB4 (AID 1816); settings: Potency: Plasmodium falciparum GB4 proliferation inhibition;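 note: parasite growth measured after 72 h incubation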; note: potency is the fitted concentration of half-maximal effect;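 for activity change, negative = inhibition: 0% = vehicle DMSO and -100% = reference inhibitor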
[14] = qHTS for differential inhibitors of proliferation of Plasmodium falciparum line 3D7 (AID 1876); note: potency is the fitted concentration of half-maximal effect
[15] = target: Ferritin light chain (Equus caballus) (UniProt P02791); assay: qHTS Validation Assay for Identification of Novel General Anesthetics (AID 2323); note: % is set by controls: 0 for no effect and ±100 for the full control effect
Sequence of Ferritin light chain (Equus caballus) (P02791 2-175 limits assumed): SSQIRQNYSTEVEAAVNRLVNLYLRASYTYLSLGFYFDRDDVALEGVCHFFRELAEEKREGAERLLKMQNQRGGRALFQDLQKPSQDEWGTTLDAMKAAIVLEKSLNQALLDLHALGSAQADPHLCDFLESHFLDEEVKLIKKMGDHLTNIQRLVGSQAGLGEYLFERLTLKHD
Summary of the method: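 Apoferritin from horse spleen (10 uM) was mixed with 1-aminoanthracene at 50% saturation in PBS, then compounds were added. After 10 min at room temperature, fluorescence was read (ex 380 nm, em 535 nm) and normalized to free-probe and complex controls.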

[16] = qHTS Assay for Lipid Storage Modulators (AID 1519; calls by dose curve; for activity change, negative = inhibition: % is set by controls: 0 for no effect and ±100 for the full control effect); settings: Drosophila S3 cells, BODIPY lipid droplet/cell ratio, laser cytometry, cells loaded with oleic acid; for activity change, negative = inhibition: at 57.5 µM (top of the series)
Summary of the method: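 Cells seeded at 5,000 per well were treated with compounds over a concentration series and loaded with oleic acid (400 uM, as added). Lipid droplet fluorescence (488 nm excitation, 500-530 nm channel) was read by laser-scanning cytometry and normalized to 20 uM Triacsin C.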

[17] = qHTS Assay for Identification of Small Molecule Inducers of Hypoxia Response (AID 2120; active = well fitted curve in the direction sought with a large enough effect in the signal ratio, with a control signal flat, not every such curve was filed as active; the % refers to the signal ratio; note: 0% is about no effect)
Summary of the method: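 Induction of beta-lactamase reporter activity was measured in CellSensor HRE-bla ME-180 cells after 17 h compound treatment at 37 degrees C, using CCF4 substrate and the 460nm/530nm emission ratio to derive AC50 values.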

[18] = target: RecQ-like DNA helicase BLM (Homo sapiens) (UniProt P54132); assay: qHTS Validation Assay for Inhibitors of Bloom's syndrome helicase (BLM) (AID 2364);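 note: plate controls were DMSO vehicle for no effect and enzyme-free control for full effect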
Sequence of RecQ-like DNA helicase BLM (Homo sapiens) (P54132 whole entry, looked up): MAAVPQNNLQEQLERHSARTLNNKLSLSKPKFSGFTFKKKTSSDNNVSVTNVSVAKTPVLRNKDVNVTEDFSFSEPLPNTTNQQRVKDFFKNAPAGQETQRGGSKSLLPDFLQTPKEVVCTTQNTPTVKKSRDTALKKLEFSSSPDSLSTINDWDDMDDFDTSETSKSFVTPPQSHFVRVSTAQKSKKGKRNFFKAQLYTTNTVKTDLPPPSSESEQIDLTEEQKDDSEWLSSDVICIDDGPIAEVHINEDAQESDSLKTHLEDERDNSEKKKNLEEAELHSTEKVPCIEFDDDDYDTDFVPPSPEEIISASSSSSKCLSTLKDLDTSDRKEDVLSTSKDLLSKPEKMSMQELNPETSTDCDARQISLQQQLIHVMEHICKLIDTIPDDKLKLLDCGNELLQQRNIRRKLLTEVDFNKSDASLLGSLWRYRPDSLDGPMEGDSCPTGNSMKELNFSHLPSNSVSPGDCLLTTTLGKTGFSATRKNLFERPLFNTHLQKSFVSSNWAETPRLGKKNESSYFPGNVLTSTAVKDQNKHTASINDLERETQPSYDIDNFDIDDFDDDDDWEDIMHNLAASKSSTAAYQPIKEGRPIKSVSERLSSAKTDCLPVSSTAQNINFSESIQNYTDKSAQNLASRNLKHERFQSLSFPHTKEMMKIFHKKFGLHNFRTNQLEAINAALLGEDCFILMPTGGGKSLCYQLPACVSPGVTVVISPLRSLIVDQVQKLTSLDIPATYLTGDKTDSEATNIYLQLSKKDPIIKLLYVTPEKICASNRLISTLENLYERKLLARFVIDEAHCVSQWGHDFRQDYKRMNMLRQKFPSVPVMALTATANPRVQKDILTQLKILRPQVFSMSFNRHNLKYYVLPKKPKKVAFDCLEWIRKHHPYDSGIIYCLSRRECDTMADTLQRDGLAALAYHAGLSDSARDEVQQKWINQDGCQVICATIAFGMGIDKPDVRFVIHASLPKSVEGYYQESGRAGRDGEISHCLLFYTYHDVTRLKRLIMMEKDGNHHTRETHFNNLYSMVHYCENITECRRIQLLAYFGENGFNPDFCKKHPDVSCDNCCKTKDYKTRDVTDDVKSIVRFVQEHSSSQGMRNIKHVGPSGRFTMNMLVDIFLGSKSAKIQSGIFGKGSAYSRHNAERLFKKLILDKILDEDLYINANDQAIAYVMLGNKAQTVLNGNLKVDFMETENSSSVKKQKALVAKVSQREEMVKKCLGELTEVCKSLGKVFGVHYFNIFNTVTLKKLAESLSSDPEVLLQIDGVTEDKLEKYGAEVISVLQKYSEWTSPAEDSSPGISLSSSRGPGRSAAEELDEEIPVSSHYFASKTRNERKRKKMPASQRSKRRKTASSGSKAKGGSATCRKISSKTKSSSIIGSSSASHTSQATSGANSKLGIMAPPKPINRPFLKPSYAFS
Summary of the method: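 50 nM BLM preincubated 15 min at room temperature with compound in pH 8.0 Tris buffer containing 2.5 ug/ml poly(dI-dC); started with 200 nM TAMRA/BHQ-2 forked duplex and 2 mM ATP (final). Unwinding read as TAMRA fluorescence increase, two reads 2 h apart.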

[19] = target: Endonuclease 4 (Escherichia coli (strain K12)) (UniProt P0A6C1); assay: Counterscreen for APE1 Inhibitors: qHTS Assay for Inhibitors of Endonuclease IV (AID 2565); note: potency is the fitted concentration of half-maximal effect
Summary of the method: as §1

[20] = target: DNA repair nuclease/redox regulator APEX1 (Homo sapiens) (UniProt P27695); assay: Confirmation qHTS Assay for Inhibitors of the Human Apurinic/apyrimidinic Endonuclease 1 (APE1) (AID 2572); note: potency is the fitted concentration of half-maximal effect; nearly all actives have a fitted effect of over 30% in size
Summary of the method: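 Readout: kinetic fluorescence (Ex 525, Em 598 nm) from APE1 incision of a 5'-TAMRA, 3'-BHQ-2 duplex containing a THF abasic site at 50 nM final. Compound preincubation 15 min, room temperature.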

[21] = measured here: cell count channel max response
[22] = measured here: lipid channel max response

O=C1O/C(=C/Br)CCC1c1cccc2ccccc12 (stereo unspecified)
active: Potency [6] 11.2 µM
inactive: Potency [1] | Potency [2] | Potency [3] | Potency [4] | Potency [5] | Potency [7] | outcome [8] | Potency [9] | outcome [10] | Potency [11]

CC(C)(C)c1ccc(S(=O)(=O)/C=C/C#N)cc1
inactive: Potency [1] | Potency [2] | Potency [3] | Potency [15] | Potency [9] | outcome [10] | Potency [11]
active: Potency [12] 10 µM | Potency [13] 14.1 µM | Potency [14] 10 µM | Potency [4] 12.6 µM | Potency [5] 11.2 µM | Potency [6] 7.08 µM | Potency [7] 8.91 µM

O=C1CN(/N=C/c2ccc([N+](=O)[O-])o2)C(=O)N1
inactive: activity change, negative = inhibition [16] 8.89% | outcome [17]
14.3%: max response [16, 22]
3.43%: max response [16, 21]

CN1CCc2ccccc2Cc2[nH]c3ccccc3c2CC1
active: Potency [12] 7.08 µM | Potency [13] 10 µM | Potency [14] 7.08 µM | Potency [4] 12.6 µM | Potency [5] 12.6 µM | Potency [6] 5.62 µM | Potency [7] 10 µM
inactive: Potency [1] | Potency [2] | Potency [3] | Potency [15] | Potency [9] | outcome [10] | Potency [11]

O=C(O)c1cc(=O)c2ccccc2[nH]1
inactive: activity change, negative = inhibition [16] 3.93% [middle of 4 runs] | Potency [1] | Potency [2] | Potency [3] | Potency [12] | Potency [13] | Potency [14] | Potency [4] | Potency [5] | Potency [6] | Potency [7] | outcome [8] | Potency [15] | Potency [9] | Potency [18] | outcome [10] | Potency [11]

c1ccc(-c2ccccn2)nc1
inactive: Potency [1] | Potency [2] | Potency [3] | Potency [13] | Potency [14] | Potency [4] | Potency [5] | Potency [7] | outcome [8] | Potency [15] | Potency [9] | outcome [10] | Potency [11]

NC(=O)C(=O)O
inactive: Potency [1] | Potency [2] | Potency [3] | Potency [12] | Potency [13] | Potency [14] | Potency [4] | Potency [5] | Potency [6] | Potency [7] | outcome [8] | Potency [15] | Potency [9] | Potency [11]

CCCn1c(=O)c2[nH]c(-c3ccc(OCC(=O)NCCN)cc3)nc2n(CCC)c1=O
active: Potency [13] 10 µM | Potency [6] 12.6 µM
inactive: Potency [1] | Potency [2] | Potency [3] | Potency [15] | Potency [9] | Potency [18] | outcome [10] | Potency [11]

NCCNC(=O)c1ncsc1-c1cccc(F)c1
inactive: Potency [1] | Potency [2] | Potency [3] | Potency [14] | Potency [4] | Potency [7] | Potency [15] | Potency [9] | Potency [18] | Potency [11]

O=C(O)CC[C@@H](C(=O)O)N1C(=O)c2ccccc2C1=O
inactive: Potency [1] | Potency [2] | Potency [12] | Potency [13] | Potency [14] | Potency [4] | Potency [5] | Potency [6] | Potency [7] | Potency [15] | Potency [9] | Potency [18] | outcome [10] | Potency [11]

S=c1[nH]c2ccccc2s1
14.4%: max response [16, 21]
inactive: activity change, negative = inhibition [16] 12% | outcome [17]
29.5%: max response [16, 22]

N=C(N)SCCc1ccc(CCSC(=N)N)cc1
inactive: Potency [1] | Potency [2] | Potency [3] | Potency [14] | Potency [5] | Potency [7] | outcome [8] | Potency [15] | Potency [9] | outcome [10] | Potency [11]
active: Potency [6] 11.2 µM

CN(C)C(N)=NCCC[C@H](N)C(=O)O
inactive: Potency [1] | Potency [2] | Potency [3] | Potency [12] | Potency [13] | Potency [14] | Potency [4] | Potency [5] | Potency [6] | Potency [7] | Potency [15] | Potency [9] | Potency [11]

N#C/C(=C\c1ccc(O)c(O)c1)C(=O)NCc1ccccc1
active: Potency [12] 12.6 µM | Potency [13] 11.2 µM | Potency [14] 10 µM | Potency [4] 17.8 µM | Potency [6] 11.2 µM | Potency [7] 11.2 µM
inactive: Potency [1] | Potency [2] | Potency [3] | Potency [9] | Potency [11]

Oc1ccccc1O
-20.2%: max response [16, 21]
inactive: activity change, negative = inhibition [16] -4.75% | Potency [2] | Potency [15] | Potency [9] | Potency [11]
-25.6%: max response [16, 22]

CC(COc1ccc(/C=C/c2ccccc2)cc1)[N+](C)(C)C (stereo unspecified)
inactive: Potency [1] | Potency [2] | Potency [3] | Potency [15] | Potency [9] | Potency [18] | outcome [10] | Potency [11]
active: Potency [12] 7.08 µM | Potency [13] 2.24 µM | Potency [14] 1.26 µM | Potency [4] 2.24 µM | Potency [5] 5.01 µM | Potency [6] 2.82 µM | Potency [7] 2 µM

C[N+](C)(CCCCCC[N+](C)(C)CCCN1C(=O)c2cccc3cccc(c23)C1=O)CCCN1C(=O)c2cccc3cccc(c23)C1=O
inactive: Potency [3] | outcome [8] | Potency [9] | Potency [18] | outcome [10] | Potency [11]
active: Potency [1] 3.55 µM | Potency [2] 5.62 µM | Potency [12] 0.794 µM | Potency [13] 0.316 µM | Potency [14] 0.0631 µM | Potency [4] 0.631 µM | Potency [5] 2.24 µM | Potency [6] 0.631 µM | Potency [7] 0.562 µM | Potency [19] 3.55 µM | Potency [20] 4.47 µM

Cc1ccc(C(=O)O[C@H](C(=O)O)[C@@H](OC(=O)c2ccc(C)cc2)C(=O)O)cc1 (tested in a mixture with another compound)
35.2%: max response [16, 21]
inactive: activity change, negative = inhibition [16] -0.359% | Potency [2] | Potency [3] | Potency [12] | Potency [13] | Potency [14] | Potency [4] | Potency [5] | Potency [6] | Potency [7] | outcome [8] | Potency [15] | Potency [9] | Potency [11]
38.6%: max response [16, 22]
